# Assay results reported in PubChem BioAssay (EPA / NIEHS).
# Inconclusive results are not listed. Calls of active or inactive are those of the source. Rule for the calls: active = hit-call score of the fitted dose curve at least 0.9, where 1 is the maximum; inconclusive = response in the unintended direction; inactive = score below 0.9.
# Target: human Raf-1 Proto-Oncogene, serine/threonine Kinase (RAF1), RAF1 (gene 5894) (UniProt P04049)
# Test: NVS_ENZ_hRAF1: NovaScreen (NVS) Enzymatic Assay for human Raf-1 Proto-Oncogene, serine/threonine Kinase (RAF1) (AID 2283216)
# Summary of the method: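 Cell-free recombinant kinase with specific fluorescent substrate, product separated by electrophoretic mobility shift; read 1 h after dosing. Primary screen at 25 uM in duplicate; hits then run in concentration-response up to 50 uM, fitted as loss of signal versus DMSO.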
# Sequence of human Raf-1 Proto-Oncogene, serine/threonine Kinase (RAF1), RAF1 (gene 5894) (P04049 whole entry, looked up): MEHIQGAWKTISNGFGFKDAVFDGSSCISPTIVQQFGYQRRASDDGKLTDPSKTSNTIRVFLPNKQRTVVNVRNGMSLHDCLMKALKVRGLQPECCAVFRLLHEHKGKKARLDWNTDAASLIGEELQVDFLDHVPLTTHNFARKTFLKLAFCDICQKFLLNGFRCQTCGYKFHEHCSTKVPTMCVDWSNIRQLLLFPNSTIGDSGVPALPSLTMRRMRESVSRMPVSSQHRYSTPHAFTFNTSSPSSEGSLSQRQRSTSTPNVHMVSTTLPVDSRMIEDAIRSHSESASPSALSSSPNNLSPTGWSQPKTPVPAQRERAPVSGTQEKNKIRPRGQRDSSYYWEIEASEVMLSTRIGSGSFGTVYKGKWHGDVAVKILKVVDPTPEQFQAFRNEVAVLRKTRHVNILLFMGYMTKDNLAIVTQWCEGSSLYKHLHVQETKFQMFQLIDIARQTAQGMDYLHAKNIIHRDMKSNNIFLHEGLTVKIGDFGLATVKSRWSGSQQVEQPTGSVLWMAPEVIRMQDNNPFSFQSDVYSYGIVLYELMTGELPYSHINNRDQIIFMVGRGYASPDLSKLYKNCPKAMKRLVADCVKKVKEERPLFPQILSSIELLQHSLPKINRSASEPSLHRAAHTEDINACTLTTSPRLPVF
row,SMILES,outcome
1,CCc1c(C(=O)NN2CCCCC2)nn(-c2ccc(Cl)cc2Cl)c1-c1ccc(Br)cc1,inactive
2,Cc1cc(CCN2CCN(c3nsc4ccccc34)CC2)cc2c1NC(=O)CC2(C)C,inactive
3,Cn1c(=O)cc(Oc2ccc(F)cc2F)c2cnc(NCC(C)(C)O)nc21,inactive
4,Clc1cc(Cl)c2c(c1)N=C1CCCCCN1C2,inactive
5,O=C(O)Cc1cc(I)c(Oc2cc(I)c(O)c(I)c2)c(I)c1,inactive
6,Cc1ccc(N)cc1O,inactive
7,O=C(O)CCCCC(=O)O,inactive

# Target: human Tyrosine Protein Kinase Receptor Tie-2 (Tie2), TEK (gene 7010) (UniProt Q02763)
# Sequence (Q02763 whole entry, looked up): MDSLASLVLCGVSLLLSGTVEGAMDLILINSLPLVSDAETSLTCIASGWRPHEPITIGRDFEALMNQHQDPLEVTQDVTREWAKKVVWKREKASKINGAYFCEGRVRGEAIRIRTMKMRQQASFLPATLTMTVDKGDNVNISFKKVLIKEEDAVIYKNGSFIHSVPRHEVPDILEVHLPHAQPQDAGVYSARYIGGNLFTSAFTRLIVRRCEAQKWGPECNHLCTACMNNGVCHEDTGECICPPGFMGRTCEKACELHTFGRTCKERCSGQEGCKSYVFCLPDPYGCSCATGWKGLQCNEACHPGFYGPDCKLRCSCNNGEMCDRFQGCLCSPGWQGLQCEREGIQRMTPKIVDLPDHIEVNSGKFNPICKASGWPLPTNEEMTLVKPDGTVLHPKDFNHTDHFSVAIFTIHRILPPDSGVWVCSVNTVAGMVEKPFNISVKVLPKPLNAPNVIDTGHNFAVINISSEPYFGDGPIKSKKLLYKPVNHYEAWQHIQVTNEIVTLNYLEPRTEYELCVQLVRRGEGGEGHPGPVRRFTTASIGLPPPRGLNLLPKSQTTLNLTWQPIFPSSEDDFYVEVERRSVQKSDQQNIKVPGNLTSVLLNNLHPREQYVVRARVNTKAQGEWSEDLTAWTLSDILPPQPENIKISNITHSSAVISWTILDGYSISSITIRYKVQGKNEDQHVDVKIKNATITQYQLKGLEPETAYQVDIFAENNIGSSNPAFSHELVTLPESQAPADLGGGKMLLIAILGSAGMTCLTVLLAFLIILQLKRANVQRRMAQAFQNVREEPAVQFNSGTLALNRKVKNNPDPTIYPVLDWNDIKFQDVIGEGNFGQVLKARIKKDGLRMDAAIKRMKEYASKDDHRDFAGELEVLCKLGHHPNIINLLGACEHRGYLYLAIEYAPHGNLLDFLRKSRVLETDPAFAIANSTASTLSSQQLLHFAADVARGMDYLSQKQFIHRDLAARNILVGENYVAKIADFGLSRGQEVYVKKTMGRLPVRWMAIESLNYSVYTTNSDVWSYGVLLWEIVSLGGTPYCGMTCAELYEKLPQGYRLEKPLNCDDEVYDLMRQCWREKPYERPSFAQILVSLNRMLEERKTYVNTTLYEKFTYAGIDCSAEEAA
# Test: NVS_ENZ_hTie2: NovaScreen (NVS) Enzymatic Assay for human Tyrosine Protein Kinase Receptor Tie-2 (Tie2) (AID 2283225)
# Summary of the method: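 Recombinant human Tie2 kinase activity was read cell-free by fluorescence with electrophoretic mobility shift, 1 hour after dosing. The screen used 25 uM in duplicate, then concentration-response up to 50 uM. Signal loss was scored against DMSO.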
SMILES,outcome,AC50
COc1ccc(OC(F)(F)F)cc1CN[C@H]1CCCN[C@H]1c1ccccc1,inactive,–
CCc1c(C(=O)NN2CCCCC2)nn(-c2ccc(Cl)cc2Cl)c1-c1ccc(Br)cc1,inactive,–
O=C(c1ccc(OCCN2CCCCC2)cc1)c1c(-c2ccc(O)cc2)sc2cc(O)ccc12,–,31 µM (active)
CC/C(=C(\c1ccccc1)c1ccc(OCCN(C)C)cc1)c1ccccc1,inactive,–
O=C(O)Cc1cc(I)c(Oc2cc(I)c(O)c(I)c2)c(I)c1,inactive,–
Cc1ccc(N)cc1O,inactive,–
C[C@]12CC[C@@H]3c4ccc(O)cc4C[C@@H](CCCCCCCCCS(=O)CCCC(F)(F)C(F)(F)F)[C@H]3[C@@H]1CC[C@@H]2O (some centres undefined),inactive,–

# Tested on: rat Monoamine Oxidase, MAO-A, Peripheral (MAOAP), gene 29253
# Test: NVS_ENZ_rMAOAP: NovaScreen (NVS) Enzymatic Assay for rat Monoamine Oxidase, MAO-A, Peripheral (MAOAP) (AID 2283237)
# Summary of the method: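 Rat liver mitochondrial membranes served as the MAO-A source, with enzyme activity measured by radiometric scintillation counting 1.17 hours after dosing. Loss of signal was fitted against DMSO; primary screen used 25 uM in duplicate, follow-up used concentration series.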
SMILES,AC50,outcome
NCc1cccc(C2CCN(C(=O)c3ccc(C#Cc4ccccc4F)o3)CC2)c1,3.57 µM (active),–
CNS(=O)(=O)c1cc(C(=O)N2CCC(CCN3C4CCC3CC(n3c(C)nc5ccccc53)C4)(c3cccc(F)c3)CC2)c(Cl)cc1F (centres undefined),–,inactive
COc1ccc2cc(S(=O)(=O)N[C@H](CC(=O)N[C@H](Cc3ccc(CN4[C@H](C)CCC[C@@H]4C)cc3)C(=O)N(C)C(C)C)c3ccc4c(c3)OCO4)ccc2c1,36 µM (active),–
Cc1cc(CCN2CCN(c3nsc4ccccc34)CC2)cc2c1NC(=O)CC2(C)C,–,inactive
Clc1cc(Cl)c2c(c1)N=C1CCCCCN1C2,4.96 µM (active),–
N=C(N)c1ccc(OCCCCCOc2ccc(C(=N)N)cc2)cc1,0.504 µM (active),–
Nc1ccc2c(c1)C(=O)c1ccccc1C2=O,6.14 µM (active),–

# Target: rat Monoamine Oxidase, MAO-B, Peripheral (MAOBP), Maob (gene 25750) (UniProt P19643)
# Sequence (P19643 whole entry, looked up): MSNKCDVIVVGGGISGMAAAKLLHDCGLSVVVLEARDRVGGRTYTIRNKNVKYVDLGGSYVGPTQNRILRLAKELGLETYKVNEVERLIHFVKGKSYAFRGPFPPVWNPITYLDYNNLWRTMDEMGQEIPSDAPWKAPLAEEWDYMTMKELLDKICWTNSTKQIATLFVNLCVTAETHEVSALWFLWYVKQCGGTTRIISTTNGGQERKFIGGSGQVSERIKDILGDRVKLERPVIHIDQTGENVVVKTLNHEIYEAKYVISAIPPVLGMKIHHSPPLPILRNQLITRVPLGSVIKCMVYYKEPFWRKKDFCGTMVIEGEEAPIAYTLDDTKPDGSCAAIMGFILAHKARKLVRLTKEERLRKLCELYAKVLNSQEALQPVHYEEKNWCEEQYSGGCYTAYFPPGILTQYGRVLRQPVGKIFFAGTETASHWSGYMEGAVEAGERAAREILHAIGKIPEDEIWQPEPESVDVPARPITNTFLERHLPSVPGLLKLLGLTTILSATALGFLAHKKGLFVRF
# Test: NVS_ENZ_rMAOBP: NovaScreen (NVS) Enzymatic Assay for rat Monoamine Oxidase, MAO-B, Peripheral (MAOBP) (AID 2283242)
SMILES,outcome,AC50
COc1ccc2cc(S(=O)(=O)N[C@H](CC(=O)N[C@H](Cc3ccc(CN4[C@H](C)CCC[C@@H]4C)cc3)C(=O)N(C)C(C)C)c3ccc4c(c3)OCO4)ccc2c1,inactive,–
COc1cccc(-c2ccc(/C=C\CN3CCCCCC3)cc2Cl)c1,–,11.6 µM (active)
N=C(N)c1ccc(OCCCCCOc2ccc(C(=N)N)cc2)cc1,–,0.905 µM (active)
